# From PubChem
# In the library only some 3.4% were active in any assay of this set; here they are far more common.
# Shn3 3UTR inh: Schnurri-3 reporter inhibition in Clone20 osteoblasts | inhibition, % at 12.5 µM | actives 0.52% (n = 360,000) | AID 588674 | Clone20 osteoblast Shn3 3'UTR firefly luciferase, 24 h;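 active = mean inhibition of at least 75% with every replicate also reaching 75%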;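 note: 0% = median of neutral control wells and 100% = pilot-screen positive control compound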
# HIF-2a inh: blocks HIF-2a reporter activity; 786-0 RCC cells HIF-2a reporter, luciferase luminescence, overnight; inhibition, % at 18.8 µM; actives 0.72% (n = 360,000); AID 624352;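 active = inhibition of the luminescence signal of 40% or more relative to plate controls, in a single-dose primary screen at 18.75 µM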
# LMP1 NFkB inh: reduces LMP1-driven NF-kappaB luciferase signal | LMP1-induced NF-kappaB luciferase reporter cells, luminescence | inhibition, % at 12.5 µM | actives 0.69% (n = 350,000) | AID 504558; in the data active = inhibition above about 41%;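 note: 0% = neutral control wells and 100% = reference inhibitor control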
# MITF TRPM1 inh: reduces MITF-dependent TRPM1 promoter luciferase signal | SK-MEL-5 TRPM1 promoter luciferase, 24 h | inhibition, % at 12.5 µM | actives 0.83% (n = 330,000);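 active = mean inhibition across replicates of 60% or more, whatever share of single replicates reaches that level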
# TWEAK-Fn14 inh: TWEAK-Fn14 signaling inhibition; TWEAK-stimulated Fn14 reporter cells, luciferase luminescence, 8 h; actives 2% (n = 360,000); AID 1159606; inhibition, % at 10 µM; in the data active = inhibition above about 50%
# TROY NFkB inh: TROY signaling inhibition. Q293 LMP1-TROYcd NF-kB luciferase reporter, 4 h. inhibition, % at 10 µM. actives 0.98% (n = 360,000). AID 1347056;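 active = compounds whose plate-normalised and pattern-corrected inhibition of the luciferase reporter signal at the single screening dose is 50% or more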
# Mdm2-MdmX confirm: confirmation of inhibitors of human Mdm2/MdmX interaction, set 2 | shares compounds with HIF-2a inh | SaOS-2 split-luciferase Mdm2/MdmX complementation, luminescence | inhibition, % at 8 µM | actives 99% (n = 740) | AID 504601;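 active = mean inhibition of the luminescence signal across two replicates at or above 26 percent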
# Target sequence (O15151 whole entry, looked up): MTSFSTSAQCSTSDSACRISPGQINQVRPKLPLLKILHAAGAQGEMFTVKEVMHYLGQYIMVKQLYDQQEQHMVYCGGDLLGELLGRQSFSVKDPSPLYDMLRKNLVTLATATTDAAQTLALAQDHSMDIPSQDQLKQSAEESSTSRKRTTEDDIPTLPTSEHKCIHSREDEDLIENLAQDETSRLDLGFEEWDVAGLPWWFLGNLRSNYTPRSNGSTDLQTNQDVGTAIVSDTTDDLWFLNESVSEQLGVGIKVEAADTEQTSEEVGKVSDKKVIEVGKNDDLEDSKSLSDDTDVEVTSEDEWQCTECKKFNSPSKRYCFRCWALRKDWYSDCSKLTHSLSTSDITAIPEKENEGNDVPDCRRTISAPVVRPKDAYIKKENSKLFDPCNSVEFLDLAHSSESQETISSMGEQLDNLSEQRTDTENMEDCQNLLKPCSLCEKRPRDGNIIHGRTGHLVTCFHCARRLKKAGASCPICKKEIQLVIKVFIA
# Target sequence (Q00987 whole entry, looked up): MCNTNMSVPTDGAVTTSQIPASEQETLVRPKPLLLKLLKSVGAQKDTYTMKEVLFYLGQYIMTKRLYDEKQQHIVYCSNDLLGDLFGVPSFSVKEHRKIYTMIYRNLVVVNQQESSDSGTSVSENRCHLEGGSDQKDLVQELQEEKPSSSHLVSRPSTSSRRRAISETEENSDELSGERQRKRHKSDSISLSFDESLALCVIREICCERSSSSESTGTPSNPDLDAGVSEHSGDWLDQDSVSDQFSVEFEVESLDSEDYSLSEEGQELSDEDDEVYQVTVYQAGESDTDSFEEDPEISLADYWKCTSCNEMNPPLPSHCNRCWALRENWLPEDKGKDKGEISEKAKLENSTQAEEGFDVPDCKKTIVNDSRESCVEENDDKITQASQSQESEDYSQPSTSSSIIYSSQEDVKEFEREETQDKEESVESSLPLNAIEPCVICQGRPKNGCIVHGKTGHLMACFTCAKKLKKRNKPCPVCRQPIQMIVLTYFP
# HIF-2a inh conf: HIF-2a inhibition, single concentration confirmation | shares compounds with HIF-2a inh | 786-0 RCC cells, HIF-2a luciferase reporter luminescence, overnight | inhibition, % at 18.8 µM | actives 56% (n = 1,800) | AID 651580;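 active = mean inhibition across four replicates of at least 40 percent at the single tested concentration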
# HIF-1a cs: HIF-1a inhibition counter-screen for HIF-2a hits; AID 651589; MiaPaCa-2 HIF-1a luciferase reporter, desferoxamine, overnight; shares compounds with HIF-2a inh; actives 72% (n = 1,800); inhibition, % at 18.8 µM;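 active = mean inhibition of the reporter signal across four replicates at the single tested dose of 50% or more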
# * hit, by the source's call; · = no result given.
SMILES,Shn3 3UTR inh,HIF-2a inh,LMP1 NFkB inh,MITF TRPM1 inh,TWEAK-Fn14 inh,TROY NFkB inh,HIF-2a inh conf,HIF-1a cs,others
Cc1nnc(NC(=O)C2CCN(S(=O)(=O)c3cc([N+](=O)[O-])ccc3Cl)CC2)o1,15.9,3.8,-6.5,11.5,-10.5,11.0,·,·,
CCS(=O)(=O)c1ncc(Cl)c(C(=O)Nc2ccc(S(=O)(=O)N3CCC(C)CC3)cc2)n1,98.6*,86.2*,7.9,97.2*,95.4*,85.0*,99.2*,102.7*,Mdm2-MdmX confirm=102.7*
O=S(=O)(CC(CN1CCCCC1)N1CCCCC1)c1ccc2ccccc2c1 (stereo not drawn),51.6,61.8*,15.3,74.9*,41.0,-29.6,21.2,104.1*,
CCCN1C(=O)c2[nH]nc(-c3cc(Cl)c(C)cc3O)c2C1c1ccc(O)c(OC)c1 (stereo not drawn),17.0,28.2,15.8,-5.1,-7.4,33.8,·,·,
CCCc1nc(SCC(=O)Nc2ccccc2)c2c(=O)n(C)c(=O)n(C)c2n1,-36.9,5.9,0.5,2.4,-13.2,9.0,·,·,
CCOc1ccccc1O[C@H](c1ccccc1)[C@H]1CNCCO1,-6.9,-9.3,-4.6,-9.1,-34.9,1.0,·,·,
COC(=O)c1cc(=O)n(-c2ccc(F)cc2)c(=Nc2ccc(F)cc2)s1,59.2,53.2*,4.0,15.9,50.1*,28.6,66.1*,91.5*,
Cn1c(=O)c2c(ncn2CC(=O)OCC(=O)Nc2cc(Cl)ccc2C#N)n(C)c1=O,7.5,25.8,-7.8,17.7,-0.6,8.0,·,·,
O=C(OCc1ccccc1)N1C=CCC[C@@H]1c1c(Cl)cccc1Br,-26.9,-10.8,·,·,-14.9,6.7,·,·,
CCOC(=O)COc1ccc(S(=O)(=O)N2CCN(c3ccc(F)cc3)CC2)cc1,-11.7,42.6*,-1.7,-4.6,-0.1,22.4,-0.8,0.4,
COC(=O)Nc1nnc(-c2ccncc2)s1,9.9,1.5,-3.8,5.0,5.2,-2.7,·,·,
CC(C)(O)C#Cc1ccc(CN2CCCC(CNC(=O)c3ccco3)C2)cc1 (stereo not drawn),2.2,-4.8,1.8,-1.4,6.2,10.5,·,·,
O=C(Cc1ccc(Cl)cc1)NN1C(=O)c2ccccc2C1=O,6.5,23.7,-1.8,6.4,-2.2,6.8,·,·,
CCN(CC)C(=O)c1cccc(-c2csc(C(O)c3ccc(F)cc3)n2)c1 (stereo not drawn),59.2,6.2,·,·,7.9,19.9,·,·,
Cc1ccccc1N(Cc1cc(=O)[nH]c2ccccc12)C(=O)CCl,12.3,27.2,7.8,54.0,69.7*,-4.6,·,·,Mdm2-MdmX confirm=102.2*
CC(C)(C)C1CCN2CCCC(c3ccc([N+](=O)[O-])cc3)(C1)C21OCCO1 (stereo not drawn),·,2.1,·,·,5.9,8.5,·,·,
COc1ccc(OCc2n(CC(=O)OC3CC(C)CCC3C(C)C)c3ccccc3[n+]2C)cc1 (stereo not drawn),-3.3,95.2*,2.0,81.7*,41.8,47.1,-5.0,102.9*,Mdm2-MdmX confirm=102.5*
COc1cccc(CNc2nc3cc(-c4cccc(C(F)(F)F)c4)sc3c(=O)n2C)c1OC,12.6,-16.1,·,·,37.8,10.1,·,·,
c1ccc(-c2noc(-c3ccc4c(c3)OCO4)n2)nc1,75.4,80.4*,77.7*,92.3*,100.8*,85.0*,84.9*,86.5*,
NC1=NC[C@H](CC2CCCCC2)N1CCc1cc(C(F)(F)F)cc(C(F)(F)F)c1,64.7,97.6*,6.8,4.9,-15.6,-0.7,-5.4,106.0*,Mdm2-MdmX confirm=99.7*
COC(=O)c1c(C)[nH]c(C(C)=O)c1C,-11.6,-1.3,-0.4,4.4,14.4,-21.9,·,·,
COc1cccc(CNC(=O)c2cc3oc4ccccc4c3n2C)c1OC,-1.4,-17.5,11.3,9.8,-109.4,-12.3,·,·,Mdm2-MdmX confirm=100.2*
CCc1ccc(-c2nc(CSCC(=O)NCCCN3CCCC3=O)c(C)o2)cc1,14.6,44.9*,3.4,7.3,84.3*,21.1,-4.8,16.3,
CN(CCc1ccccn1)c1ccccc1,-26.9,-93.8,-14.2,-71.0,0.3,-17.3,·,·,
